Counter-ions that a name gives are not always drawn.
Each compound was assayed on S. cerevisiae AD1-9 (efflux-pump deficient), vegetative growth in YPD (assay: growth sensitivity score (doubling time z-score vs DMSO controls); higher = slower growth, strongly negative scores also mark growth inhibition (complete suppression), active = hit call of the paper).
Summary of the method: (§1)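 Rich medium in microtiter plates was seeded with Saccharomyces cerevisiae strains BY4741 and AD1-9 at an OD600 of 0.065, and compounds were added as a 1:100 dilution of DMSO stock. A Tecan GENios reader recorded optical density every 15 min for 24 hours, with eight solvent-only wells in each experiment. Average doubling time was the time to reach a set generation point divided by generation number. The growth sensitivity score was the compound mean minus the solvent-only mean, divided by the solvent-only standard deviation.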

Row | Compound | growth sensitivity score
1 | CN1CCN(C2=Nc3ccccc3Oc3ccc(Cl)cc32)CC1 [Loxapine succinate] (stock concentration (mM, diluted 1:100): 11) | 6.01 (active)
2 | Nc1nc(O)c2ncn(CCC(CO)CO)c2n1 [Penciclovir] (stock concentration (mM, diluted 1:100): 10) | -0.22 (inactive)
3 | Cc1[nH]cnc1CN1CCc2c(c3ccccc3n2C)C1=O [Alosetron hydrochloride] (stock concentration (mM, diluted 1:100): 8.9) | -0.69 (inactive)
4 | O=C1CC[C@@H](C(=O)N2CSC[C@H]2C(=O)O)N1 [Pidotimod] (stock concentration (mM, diluted 1:100): 10) | 0.59 (inactive)
5 | Cc1ccnc2c1NC(=O)c1cccnc1N2C1CC1 [Viramune] (stock concentration (mM, diluted 1:100): 10) | -1.4 (inactive)
6 | CC(=O)OCC(=O)NCCCOc1cccc(CN2CCCCC2)c1 [Roxatidine acetate hydrochloride] (stock concentration (mM, diluted 1:100): 9.1) | -0.42 (inactive)
7 | CCN(CC)CC1CCCCN1CC(=O)N1c2ccccc2C(=O)Nc2cccnc21 (stereo not given) [Otenzepad] (stock concentration (mM, diluted 1:100): 10) | -1.89 (inactive)
8 | CCCN[C@H]1CCc2nc(N)sc2C1 [Pramipexole] (stock concentration (mM, diluted 1:100): 10) | 51 (active)
9 | CNC(=C[N+](=O)[O-])NCCSCc1csc(CN(C)C)n1 [Nizatidine] (stock concentration (mM, diluted 1:100): 10) | -0.22 (inactive)
10 | CC[N+](C)(CC)CCOC(=O)C(O)(c1ccccc1)C1CCCCC1 (stereo not given) [Oxyphenonium bromide] (stock concentration (mM, diluted 1:100): 10) | -1.02 (inactive)
11 | CCOC(=O)c1ncn2c1CN(C)C(=O)c1cc(F)ccc1-2 [Flumazenil] (stock concentration (mM, diluted 1:100): 10) | -0.24 (inactive)
12 | Nc1nc2ccc(OC(F)(F)F)cc2s1 [Riluzole] (stock concentration (mM, diluted 1:100): 9.9) | 15.4 (active)
13 | O=c1c(O[C@@H]2O[C@H](CO)[C@H](O)[C@H](O)[C@H]2O)c(-c2ccc(O)c(O)c2)oc2cc(O)cc(O)c12 [Hyperoside] (stock concentration (mM, diluted 1:100): 8.8) | 0.09 (inactive)
14 | Cc1c(O)cccc1C(=O)N[C@@H](CSc1ccccc1)[C@H](O)CN1C[C@H]2CCCC[C@H]2C[C@H]1C(=O)NC(C)(C)C [Nelfinavir mesylate] (stock concentration (mM, diluted 1:100): 8.6) | 16.2 (active)

The compounds below were run on S. cerevisiae BY4741 (wild-type), vegetative growth in YPD in the same assay as above.
Summary of the method: as §1

Row | Compound | growth sensitivity score
15 | NC1CCN(c2nc3c(cc2F)c(=O)c(C(=O)O)cn3-c2ccc(F)cc2F)C1 (stereo not given) [Tosufloxacin tosylate] (stock concentration (mM, diluted 1:100): 7) | -0.39 (inactive)
16 | C[C@@H]1C[C@H]2[C@@H]3CCC4=CC(=O)C=C[C@]4(C)[C@@]3(F)[C@@H](O)C[C@]2(C)[C@H]1C(=O)CO [Desoximetasone] (stock concentration (mM, diluted 1:100): 10) | 1.97 (inactive)
17 | C/C=C1\[C@H]2C=C(C)C[C@]1(N)c1ccc(=O)[nH]c1C2 [Huperzine a] (stock concentration (mM, diluted 1:100): 10) | -1.79 (inactive)
18 | CN1CCN(CCCN2c3ccccc3Sc3ccc(Cl)cc32)CC1 [Prochlorperazine] (stock concentration (mM, diluted 1:100): 10.4) | 146 (active)
19 | C=CC1=C(C(=O)O)N2C(=O)[C@@H](NC(=O)/C(=N\OCC(=O)O)c3csc(N)n3)[C@H]2SC1 [Cefixime trihydrate] (stock concentration (mM, diluted 1:100): 10) | -0.62 (inactive)
20 | Cc1occc(=O)c1O [Maltol] (stock concentration (mM, diluted 1:100): 10) | -0.74 (inactive)
21 | C=CC[C@@H]1/C=C(\C)C[C@H](C)C[C@H](OC)[C@H]2O[C@@](O)(C(=O)C(=O)N3CCCC[C@H]3C(=O)O[C@H](/C(C)=C/[C@@H]3CC[C@@H](O)[C@H](OC)C3)[C@H](C)[C@@H](O)CC1=O)[C@H](C)C[C@@H]2OC [Tacrolimus] (stock concentration (mM, diluted 1:100): 10) | 12 (active)
22 | COc1ccc(/C=C/C(=O)Nc2ccccc2C(=O)O)cc1OC [Tranilast] (stock concentration (mM, diluted 1:100): 10) | -0.6 (inactive)
23 | CC[C@H]1OC(=O)[C@H](C)[C@@H](O[C@H]2C[C@@](C)(OC)[C@@H](O)[C@H](C)O2)[C@H](C)[C@@H](O[C@@H]2O[C@H](C)C[C@H](N(C)C)[C@H]2O)[C@](C)(OC)C[C@@H](C)C(=O)[C@H](C)[C@@H](O)[C@]1(C)O [Clarithromycin] (stock concentration (mM, diluted 1:100): 10) | 1.37 (inactive)
24 | COc1cc(C(=O)NC2CCCNC2)cc(OC)c1OC (stereo not given) [Troxipide] (stock concentration (mM, diluted 1:100): 10.1) | 0.38 (inactive)
25 | Oc1ccc(/C=C/c2cc(O)cc(O)c2)cc1 [Resveratrol] (stock concentration (mM, diluted 1:100): 10) | -0.21 (inactive)
26 | CC(Oc1c(Cl)cccc1Cl)C1=NCCN1 (stereo not given) [Lofexidine hydrochloride] (stock concentration (mM, diluted 1:100): 10) | 0.09 (inactive)
27 | CN1C(=O)CC[C@H]1c1cccnc1 [Cotinine] (stock concentration (mM, diluted 1:100): 10) | 0.49 (inactive)
28 | CN1C(C(=O)Nc2ccccn2)=C(O)c2ccccc2S1(=O)=O [Piroxicam] (stock concentration (mM, diluted 1:100): 10) | 0.09 (inactive)
29 | O=c1[nH]cnc2c1ncn2[C@H]1CC[C@@H](CO)O1 [Didanosine] (stock concentration (mM, diluted 1:100): 10.1) | -1.9 (inactive)
30 | CC(C)(C)NCC(O)c1ccc(O)c(CO)c1 (stereo not given) [Salbutamol sulfate] (stock concentration (mM, diluted 1:100): 9.7) | -0.62 (inactive)

Row | Compound | growth sensitivity score
31 | Cc1cc2c(s1)Nc1ccccc1N=C2N1CCN(C)CC1 [Olanzapine] (stock concentration (mM, diluted 1:100): 9.9) | -0.76 (inactive)
32 | Nc1ccn([C@H]2CC[C@@H](CO)O2)c(=O)n1 [Zalcitabine] (stock concentration (mM, diluted 1:100): 10) | -1.35 (inactive)
33 | CN(C)CCCC1(c2ccc(F)cc2)OCc2cc(C#N)ccc21 (stereo not given) [Citalopram hydrobromide] (stock concentration (mM, diluted 1:100): 7.9) | -0.04 (inactive)
34 | Fc1ccc([C@@H]2CCNC[C@H]2COc2ccc3c(c2)OCO3)cc1 [Paroxetine] (stock concentration (mM, diluted 1:100): 8.8) | 1.33 (inactive)
35 | CCCCN1CCCC1CNC(=O)c1cc(C#N)c2ccccc2c1OC (stereo not given) [Nafadotride] (stock concentration (mM, diluted 1:100): 10) | -0.11 (inactive)
36 | CN1CCN(C2=Nc3ccccc3Oc3ccc(Cl)cc32)CC1 [Loxapine succinate] (stock concentration (mM, diluted 1:100): 11) | 1.9 (inactive)
37 | Nc1nc(O)c2ncn(CCC(CO)CO)c2n1 [Penciclovir] (stock concentration (mM, diluted 1:100): 10) | -0.88 (inactive)
38 | Cc1[nH]cnc1CN1CCc2c(c3ccccc3n2C)C1=O [Alosetron hydrochloride] (stock concentration (mM, diluted 1:100): 8.9) | 3.01 (active)
39 | O=C1CC[C@@H](C(=O)N2CSC[C@H]2C(=O)O)N1 [Pidotimod] (stock concentration (mM, diluted 1:100): 10) | -1.4 (inactive)
40 | Cc1ccnc2c1NC(=O)c1cccnc1N2C1CC1 [Viramune] (stock concentration (mM, diluted 1:100): 10) | -1.29 (inactive)
41 | CC(=O)OCC(=O)NCCCOc1cccc(CN2CCCCC2)c1 [Roxatidine acetate hydrochloride] (stock concentration (mM, diluted 1:100): 9.1) | -1.51 (inactive)
42 | CN(C)CC/C=C1/c2ccccc2COc2ccc(CC(=O)O)cc21 [Olopatadine hydrochloride] (stock concentration (mM, diluted 1:100): 12.7) | -0.74 (inactive)
43 | CCN(CC)CC1CCCCN1CC(=O)N1c2ccccc2C(=O)Nc2cccnc21 (stereo not given) [Otenzepad] (stock concentration (mM, diluted 1:100): 10) | -2.57
44 | CCCN[C@H]1CCc2nc(N)sc2C1 [Pramipexole] (stock concentration (mM, diluted 1:100): 10) | -0.06 (inactive)
45 | CNC(=C[N+](=O)[O-])NCCSCc1csc(CN(C)C)n1 [Nizatidine] (stock concentration (mM, diluted 1:100): 10) | -0.09 (inactive)

From the supplement of paper PMC3414501
